Source: the supplement of paper PMC11732987, “Enantioselective OTUD7B fragment discovery through chemoproteomics screening and high-throughput optimisation” (Communications Chemistry, 2025)

What was measured:
Assay in all cases: log2 ratio of Biotin-Ahx-Ub-VS probe labelling (fragment/DMSO); higher = less target engagement (more negative = stronger competition), active = hit call of the paper (q ≤ 0.05, log2 ratio ≤ -1)
Settings in all cases: compound concentration: 200 uM; treatment time: 3 h
USP19 = target: T1, USP19 (UniProt O94966)
T1 sequence (whole entry): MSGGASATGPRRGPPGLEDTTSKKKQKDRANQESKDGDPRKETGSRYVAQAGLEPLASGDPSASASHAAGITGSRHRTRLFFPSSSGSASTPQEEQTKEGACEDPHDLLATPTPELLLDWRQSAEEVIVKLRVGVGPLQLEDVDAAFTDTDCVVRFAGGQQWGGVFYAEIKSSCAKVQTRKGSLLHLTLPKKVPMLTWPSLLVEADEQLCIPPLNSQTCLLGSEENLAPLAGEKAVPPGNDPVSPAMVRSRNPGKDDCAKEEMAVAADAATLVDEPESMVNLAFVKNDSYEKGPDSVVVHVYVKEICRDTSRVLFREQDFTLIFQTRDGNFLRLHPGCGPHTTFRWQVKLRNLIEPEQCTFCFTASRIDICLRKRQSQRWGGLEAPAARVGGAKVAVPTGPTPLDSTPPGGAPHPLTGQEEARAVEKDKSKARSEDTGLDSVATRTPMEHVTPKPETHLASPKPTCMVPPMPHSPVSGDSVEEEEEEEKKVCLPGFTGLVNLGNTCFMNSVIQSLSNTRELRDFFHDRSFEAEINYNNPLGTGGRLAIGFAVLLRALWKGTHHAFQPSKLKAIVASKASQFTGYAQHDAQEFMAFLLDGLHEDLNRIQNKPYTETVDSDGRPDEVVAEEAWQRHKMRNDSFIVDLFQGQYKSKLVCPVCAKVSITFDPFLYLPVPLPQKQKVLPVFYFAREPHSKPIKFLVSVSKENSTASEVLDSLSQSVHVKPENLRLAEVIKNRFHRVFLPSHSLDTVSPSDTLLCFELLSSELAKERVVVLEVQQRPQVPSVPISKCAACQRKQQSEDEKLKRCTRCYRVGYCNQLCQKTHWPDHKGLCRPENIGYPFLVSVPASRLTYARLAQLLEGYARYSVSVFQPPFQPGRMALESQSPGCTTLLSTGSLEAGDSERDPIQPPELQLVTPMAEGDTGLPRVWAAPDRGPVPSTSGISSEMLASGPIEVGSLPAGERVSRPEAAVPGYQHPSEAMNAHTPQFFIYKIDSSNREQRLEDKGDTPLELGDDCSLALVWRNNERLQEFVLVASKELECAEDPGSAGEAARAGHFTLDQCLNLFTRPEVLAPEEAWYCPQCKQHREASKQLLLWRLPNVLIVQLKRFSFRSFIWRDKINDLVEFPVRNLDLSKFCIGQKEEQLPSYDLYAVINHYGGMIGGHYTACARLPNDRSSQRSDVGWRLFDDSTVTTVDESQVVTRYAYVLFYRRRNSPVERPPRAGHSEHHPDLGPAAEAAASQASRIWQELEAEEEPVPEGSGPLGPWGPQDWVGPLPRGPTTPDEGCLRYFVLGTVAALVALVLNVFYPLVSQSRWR
Procedure, shortened: (§1)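 Labelled DUBs from HEK293T lysate were NeutrAvidin-enriched, digested with LysC and trypsin, and run by diaPASEF LC-MS/MS. Before that, each 495 µg sample in Tris/CHAPS/IGEPAL buffer with protease inhibitors was treated in triplicate with fragment at 200 µM or vehicle for 3 h, then with Biotin-Ahx-Ub-VS at 0.5 µM final for 1 h. Values are average log2 ratios of fragment over vehicle by unpaired t-test, based on global-median-normalised Spectronaut label-free quantities from proteins with ≥2 unique peptides.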

USP22 = target: T2, USP22 (UniProt Q9UPT9)
T2 sequence (whole entry): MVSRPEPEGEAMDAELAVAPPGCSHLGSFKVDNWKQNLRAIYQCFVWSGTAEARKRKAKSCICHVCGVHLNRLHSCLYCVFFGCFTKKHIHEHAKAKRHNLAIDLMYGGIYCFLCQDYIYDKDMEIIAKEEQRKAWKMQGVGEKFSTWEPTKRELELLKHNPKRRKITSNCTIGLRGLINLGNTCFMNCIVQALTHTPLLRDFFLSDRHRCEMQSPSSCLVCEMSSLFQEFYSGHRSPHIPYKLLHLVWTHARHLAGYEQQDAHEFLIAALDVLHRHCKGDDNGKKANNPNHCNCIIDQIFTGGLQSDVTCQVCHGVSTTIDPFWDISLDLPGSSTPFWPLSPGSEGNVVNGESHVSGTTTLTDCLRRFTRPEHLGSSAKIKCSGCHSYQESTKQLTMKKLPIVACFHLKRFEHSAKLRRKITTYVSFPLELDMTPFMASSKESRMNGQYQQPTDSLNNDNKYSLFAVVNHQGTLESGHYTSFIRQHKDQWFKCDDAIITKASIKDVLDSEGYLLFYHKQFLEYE
Procedure, shortened: as §1

USP24 = USP24 (UniProt Q9UPU5)
Chain of USP24 (Q9UPU5 whole entry): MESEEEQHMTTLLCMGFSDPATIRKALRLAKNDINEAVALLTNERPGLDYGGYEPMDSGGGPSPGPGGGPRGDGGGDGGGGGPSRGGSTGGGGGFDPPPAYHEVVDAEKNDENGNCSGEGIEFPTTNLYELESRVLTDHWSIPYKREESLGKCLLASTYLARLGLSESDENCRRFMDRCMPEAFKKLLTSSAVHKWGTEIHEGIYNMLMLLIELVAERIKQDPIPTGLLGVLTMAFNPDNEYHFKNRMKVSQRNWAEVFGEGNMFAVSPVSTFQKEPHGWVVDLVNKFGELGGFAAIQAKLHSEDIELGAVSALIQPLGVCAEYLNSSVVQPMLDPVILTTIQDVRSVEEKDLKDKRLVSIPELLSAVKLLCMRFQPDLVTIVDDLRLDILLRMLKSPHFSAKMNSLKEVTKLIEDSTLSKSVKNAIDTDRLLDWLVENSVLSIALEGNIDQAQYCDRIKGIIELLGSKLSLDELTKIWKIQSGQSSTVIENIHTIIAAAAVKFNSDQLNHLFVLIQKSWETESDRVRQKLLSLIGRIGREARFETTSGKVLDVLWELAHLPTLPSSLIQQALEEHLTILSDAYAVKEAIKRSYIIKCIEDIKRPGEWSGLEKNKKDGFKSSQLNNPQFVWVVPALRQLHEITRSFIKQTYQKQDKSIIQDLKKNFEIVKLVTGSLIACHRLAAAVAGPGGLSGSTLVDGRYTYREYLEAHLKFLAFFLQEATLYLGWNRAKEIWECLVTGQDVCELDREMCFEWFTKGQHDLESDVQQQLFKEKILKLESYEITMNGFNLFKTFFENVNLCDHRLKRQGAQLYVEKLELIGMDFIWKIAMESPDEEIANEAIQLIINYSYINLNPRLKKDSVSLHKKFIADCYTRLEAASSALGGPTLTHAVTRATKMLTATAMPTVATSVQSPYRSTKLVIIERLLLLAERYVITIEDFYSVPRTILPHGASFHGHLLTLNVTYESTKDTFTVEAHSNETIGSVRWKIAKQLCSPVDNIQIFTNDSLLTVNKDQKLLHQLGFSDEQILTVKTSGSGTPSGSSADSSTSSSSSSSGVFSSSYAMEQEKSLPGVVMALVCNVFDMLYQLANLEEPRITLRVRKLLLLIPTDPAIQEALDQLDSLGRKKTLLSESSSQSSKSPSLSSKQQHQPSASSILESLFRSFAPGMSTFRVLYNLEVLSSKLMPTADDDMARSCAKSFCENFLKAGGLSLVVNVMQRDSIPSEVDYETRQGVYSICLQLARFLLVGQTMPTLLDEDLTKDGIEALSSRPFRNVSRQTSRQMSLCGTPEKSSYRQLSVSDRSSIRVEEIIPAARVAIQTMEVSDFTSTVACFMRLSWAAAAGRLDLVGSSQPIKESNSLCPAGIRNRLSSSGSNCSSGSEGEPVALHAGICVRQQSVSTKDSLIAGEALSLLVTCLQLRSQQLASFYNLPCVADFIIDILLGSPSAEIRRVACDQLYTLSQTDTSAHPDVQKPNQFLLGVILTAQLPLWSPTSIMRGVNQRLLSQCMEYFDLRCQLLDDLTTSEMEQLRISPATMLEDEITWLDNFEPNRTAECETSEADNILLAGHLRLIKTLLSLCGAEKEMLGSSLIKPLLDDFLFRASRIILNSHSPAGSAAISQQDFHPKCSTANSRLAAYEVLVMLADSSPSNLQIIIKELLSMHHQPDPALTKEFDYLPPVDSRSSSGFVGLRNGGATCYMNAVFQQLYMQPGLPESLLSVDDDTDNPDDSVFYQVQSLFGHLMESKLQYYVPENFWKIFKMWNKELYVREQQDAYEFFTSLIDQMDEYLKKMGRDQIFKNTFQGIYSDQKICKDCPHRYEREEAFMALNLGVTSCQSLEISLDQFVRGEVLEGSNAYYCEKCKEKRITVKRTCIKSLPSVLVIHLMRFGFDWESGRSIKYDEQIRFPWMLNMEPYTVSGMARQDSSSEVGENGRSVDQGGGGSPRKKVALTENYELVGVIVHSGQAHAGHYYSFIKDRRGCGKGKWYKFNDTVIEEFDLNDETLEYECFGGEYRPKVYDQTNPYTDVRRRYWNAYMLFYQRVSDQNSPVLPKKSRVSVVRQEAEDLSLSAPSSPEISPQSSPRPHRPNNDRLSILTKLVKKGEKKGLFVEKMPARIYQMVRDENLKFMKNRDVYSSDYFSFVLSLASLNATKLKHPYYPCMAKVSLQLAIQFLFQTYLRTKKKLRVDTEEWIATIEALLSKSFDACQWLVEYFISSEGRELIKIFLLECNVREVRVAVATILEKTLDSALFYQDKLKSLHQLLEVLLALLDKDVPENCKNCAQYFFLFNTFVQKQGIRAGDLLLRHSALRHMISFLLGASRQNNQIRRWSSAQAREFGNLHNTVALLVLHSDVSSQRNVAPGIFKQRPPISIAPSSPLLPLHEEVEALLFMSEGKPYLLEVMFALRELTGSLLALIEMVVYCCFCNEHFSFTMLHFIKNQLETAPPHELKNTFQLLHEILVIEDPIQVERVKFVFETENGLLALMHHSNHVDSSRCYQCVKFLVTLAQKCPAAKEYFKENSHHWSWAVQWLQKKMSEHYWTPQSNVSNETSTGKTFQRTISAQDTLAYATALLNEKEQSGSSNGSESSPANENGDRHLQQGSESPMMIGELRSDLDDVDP
Procedure, shortened: as §1

USP25 = target: T3, USP25 (UniProt Q9UHP3)
T3 sequence (whole entry): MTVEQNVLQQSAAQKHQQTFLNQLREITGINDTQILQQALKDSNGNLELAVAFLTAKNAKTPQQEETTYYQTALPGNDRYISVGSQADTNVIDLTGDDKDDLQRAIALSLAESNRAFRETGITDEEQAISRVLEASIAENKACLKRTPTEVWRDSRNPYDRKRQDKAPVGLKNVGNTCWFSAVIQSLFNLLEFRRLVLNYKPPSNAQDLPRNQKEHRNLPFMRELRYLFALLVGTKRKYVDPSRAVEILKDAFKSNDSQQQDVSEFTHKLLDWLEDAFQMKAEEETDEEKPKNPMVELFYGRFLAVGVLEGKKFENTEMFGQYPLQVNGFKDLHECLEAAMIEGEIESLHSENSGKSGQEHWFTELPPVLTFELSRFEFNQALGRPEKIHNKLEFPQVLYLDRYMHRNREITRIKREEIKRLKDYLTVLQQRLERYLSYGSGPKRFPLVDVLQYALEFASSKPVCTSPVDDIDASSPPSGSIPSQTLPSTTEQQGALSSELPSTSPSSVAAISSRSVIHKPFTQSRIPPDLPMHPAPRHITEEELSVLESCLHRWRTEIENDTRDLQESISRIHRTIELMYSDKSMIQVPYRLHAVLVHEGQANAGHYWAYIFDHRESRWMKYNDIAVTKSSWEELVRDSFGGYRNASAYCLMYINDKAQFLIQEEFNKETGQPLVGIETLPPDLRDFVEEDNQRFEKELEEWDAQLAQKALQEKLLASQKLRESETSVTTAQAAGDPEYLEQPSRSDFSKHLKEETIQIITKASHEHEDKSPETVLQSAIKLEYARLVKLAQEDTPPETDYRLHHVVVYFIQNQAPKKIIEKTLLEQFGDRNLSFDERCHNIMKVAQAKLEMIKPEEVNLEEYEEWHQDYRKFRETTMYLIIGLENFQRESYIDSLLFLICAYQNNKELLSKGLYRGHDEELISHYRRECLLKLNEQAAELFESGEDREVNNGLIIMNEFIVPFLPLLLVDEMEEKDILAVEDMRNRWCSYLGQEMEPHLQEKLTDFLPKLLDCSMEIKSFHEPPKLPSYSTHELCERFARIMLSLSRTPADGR
Procedure, shortened: as §1

USP28 = target: T4, USP28 (UniProt Q96RU2)
T4 sequence (whole entry): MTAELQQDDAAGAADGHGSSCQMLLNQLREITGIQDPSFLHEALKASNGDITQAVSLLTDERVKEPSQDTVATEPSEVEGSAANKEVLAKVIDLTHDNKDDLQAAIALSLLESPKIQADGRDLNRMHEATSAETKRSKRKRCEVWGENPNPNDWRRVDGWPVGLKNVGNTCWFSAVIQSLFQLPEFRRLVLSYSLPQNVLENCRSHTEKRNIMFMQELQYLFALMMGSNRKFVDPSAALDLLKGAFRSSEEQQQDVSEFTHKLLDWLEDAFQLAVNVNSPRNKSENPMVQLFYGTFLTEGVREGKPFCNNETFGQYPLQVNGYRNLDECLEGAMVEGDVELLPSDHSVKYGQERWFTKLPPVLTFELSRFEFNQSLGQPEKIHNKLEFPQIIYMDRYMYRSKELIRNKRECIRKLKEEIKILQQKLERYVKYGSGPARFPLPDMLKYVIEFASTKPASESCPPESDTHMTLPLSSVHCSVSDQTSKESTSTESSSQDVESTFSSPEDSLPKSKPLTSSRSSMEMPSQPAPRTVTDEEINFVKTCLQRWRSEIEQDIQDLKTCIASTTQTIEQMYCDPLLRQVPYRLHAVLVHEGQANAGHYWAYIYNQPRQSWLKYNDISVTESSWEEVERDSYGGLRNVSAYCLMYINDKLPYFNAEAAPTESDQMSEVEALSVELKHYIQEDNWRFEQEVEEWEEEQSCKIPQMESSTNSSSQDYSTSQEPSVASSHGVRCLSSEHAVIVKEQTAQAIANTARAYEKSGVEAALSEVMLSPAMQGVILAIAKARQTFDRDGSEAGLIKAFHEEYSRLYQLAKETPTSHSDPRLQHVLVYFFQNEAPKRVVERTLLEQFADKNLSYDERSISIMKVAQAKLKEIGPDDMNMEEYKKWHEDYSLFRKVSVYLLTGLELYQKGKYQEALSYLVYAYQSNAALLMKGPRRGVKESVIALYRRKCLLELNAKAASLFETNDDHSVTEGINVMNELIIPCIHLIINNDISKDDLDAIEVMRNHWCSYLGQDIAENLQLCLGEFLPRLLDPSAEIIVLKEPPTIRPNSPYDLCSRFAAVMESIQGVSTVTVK
Procedure, shortened: as §1

Measured: log2 ratio of Biotin-Ahx-Ub-VS probe labelling

CC(c1ccccc1)N(C)C(=O)CCl (stereo not given)
inactive: USP19 -0.444 | USP22 0.102 | USP24 -0.45 | USP25 -0.472 | USP28 -0.526
